CF NFkB block: inhibitors of PAF-induced NF-kB signaling, primary screen, cell-based, GFP fluorescence, uHTS; KKLEB NF-kB-GFP reporter, GFP fluorescence overnight; actives 0.86% (n = 360,000); inhibition, % at 5 µM;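 active = at least 50% inhibition at 5 µM, scaled per plate between neutral and stimulator controls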;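 also: PAF is a Pseudomonas aeruginosa culture filtrate used as stimulus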
KKLEB tox: cytotoxicity in KKLEB CF airway cells, primary screen, cytotoxicity control for CF NF-kB inhibitor project, cell-based, uHTS, fluorescence assay plates. KKLEB CF airway cells viability, ATPlite luminescence, overnight; active compounds read low; cells stimulated with P. aeruginosa culture filtrate. activity change (cytotoxicity), % at 5 µM. actives 0.36% (n = 360,000). AID 602141, 2011;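 active = corrected activity change at or below -50% at 5 µM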
TWEAK Fn14 block: inhibitors of TWEAK-Fn14 signaling, primary screen, luciferase reporter cells, uHTS; actives 2% (n = 360,000); inhibition, % at 10 µM; TWEAK-stimulated Fn14 reporter cells, luciferase luminescence, 8 h; in the data active = inhibition above about 50%
TROY NFkB inh: inhibitors of TROY-driven NF-kB signaling, primary screen, Q293 LMP1-TROYcd cells, NF-kB luciferase, uHTS | Q293 LMP1-TROYcd NF-kB luciferase reporter, 4 h | inhibition, % at 10 µM | actives 0.98% (n = 360,000) | AID 1347056, 2019;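 active = compounds whose plate-normalised and pattern-corrected inhibition of the luciferase reporter signal at the single screening dose is 50% or more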
HIF-2a block: HIF-2a reporter inhibitors, primary screen, luminescence, 786-0 RCC cells; actives 0.72% (n = 360,000); inhibition, % at 18.8 µM; 786-0 RCC cells HIF-2a reporter, luciferase luminescence, overnight;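 active = inhibition of the luminescence signal of 40% or more relative to plate controls, in a single-dose primary screen at 18.75 µM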
Peg3 prom inh-1: Peg3 promoter-driven luciferase inhibitors, primary screen, cell-based, HeLa, luciferase luminescence; HeLa PEG-Prom luciferase reporter, overnight; actives 1.7% (n = 360,000); inhibition, % at 20 µM;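 active = inhibition of at least 50% at 20 µM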
Peg3 prom inh-2: Peg3 promoter reporter inhibitors, retest, confirmation, cell-based, HeLa, luciferase reporter, single concentration; actives 84% (n = 1,300); inhibition, % at 20 µM; shares compounds with Peg3 prom inh-1; AID 602417, 2012; HeLa PEG-Prom luciferase reporter, luminescence, overnight;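 active = at 20 µM dose, 40% or more inhibition averaged across four replicates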
A number is an active result; 0 = inactive; - = no result given; ! = not active in a repeat. Sampled rows, rich in hits. Any-hit rate of the full collection: about 4%.

SMILES	CF NFkB block	KKLEB tox	TWEAK Fn14 block	TROY NFkB inh	HIF-2a block	Peg3 prom inh-1	Peg3 prom inh-2
CN(C)c1ccc(/C=N/NC(=O)c2nnn(-c3nonc3N)c2COc2ccc(F)cc2)cc1	0	0	0	0	0	86.9	50.8
CSc1ccc(Cl)c(C(=O)Nc2ccc(Cl)cn2)c1	0	0	0	0	0	0	-
COc1ccc(C2=Nn3c(nnc3-c3ccccn3)SC2)cc1OC	0	0	0	0	0	0	-
O=C(CCN1C(=O)/C(=C/c2ccc(F)cc2)SC1=S)N[C@@H](CO)Cc1ccccc1	0	0	0	0	0	79	72
CCOc1ccc(/C=N/NC(=O)c2nnn(-c3nonc3N)c2COc2ccc(F)cc2)cc1	0	0	0	0	0	54.2	0
Cc1c(C(=O)N2CCN(c3ccccn3)CC2)sc2ncnc(N3CCOCC3)c12	0	0	0	0	0	0	-
C=CCN=c1scc(-c2ccc(F)cc2)n1/N=C/c1ccccn1	0	0	0	0	0	0	-
COc1cccc(NC(=O)CN(C)C(=O)c2cccnc2Nc2cccc(C(F)(F)F)c2)c1	0	0	0	0	0	69	73
CC(C(=O)NCc1ccccc1)n1c(CSCCOc2ccccc2)nc2ccccc21 (configuration not stated)	-	-	-	-	0	-	-
OCC1(Cc2cccc(C(F)(F)F)c2)CCN(Cc2cc(F)cc(F)c2)CC1	0	0	0	0	0	0	-
Cc1csc(SCC(=O)c2cc(C)n(Cc3cccs3)c2C)n1	0	0	0	0	0	0	-
Cc1ccc(C(=O)c2ccccc2C(=O)OCC(=O)Nc2cccc([N+](=O)[O-])c2)cc1	0	0	0	0	0	0	-
CNC(=O)C1CC(=O)N(c2ccc(OCC(=O)Nc3ccc(OC)cc3)cc2)C1 (configuration not stated)	0	0	0	0	0	0	-
Cc1ccc(C2(CCNCc3ccc(N(C)C)cc3)CCOC(C(C)C)C2)cc1 (configuration not stated)	0	0	0	0	0	56	63
CCN1CCN(CC(=O)Nc2nc3ccc(OC)cc3s2)CC1	0	0	0	0	0	0	-
NC(C(=O)O)C1ON=C(Cl)C1O (configuration not stated)	0	0	0	0	0	59.0	62.0
CCCc1nc2c(=O)n(C)c(=O)nc-2n(C)n1	97	0	104	90	80	104	100
O=S1(=O)CC(N2CC=CC2)CN1Cc1cn(Cc2cccc(Cl)c2)nn1 (configuration not stated)	-	-	0	0	0	-	-
Cc1ccc(NS(=O)(=O)c2cc(C(=O)NCCCN(C)C)ccc2Cl)cc1Cl	0	0	0	0	0	0	-
CCN(CC)S(=O)(=O)c1cccc(C(=O)N/N=C(\C)c2ccc(O)cc2O)c1	0	0	0	0	0	52.4	65.2
O=C(CN1CCC(C(=O)c2ccc3c(c2)OCCO3)CC1)NCc1ccc(F)cc1	0	0	0	0	0	0	-
COc1cccc(C(=O)O/N=C(\N)c2ccccn2)c1	0	0	101	79	0	87	69
CN(CC(=O)Nc1ccc(N2CCOCC2)cc1)C(=O)CSc1ccc(F)cc1	0	0	0	0	0	0	-
CC(C)c1ccc(NC(=O)CSc2nc(-c3ccccc3F)nc3nc[nH]c23)cc1	0	0	0	0	0	60	0
CC1CN(CCOCCSc2ccc(Cl)cc2)CC(C)O1 (configuration not stated)	0	0	0	0	0	0	-
SMILES	CF NFkB block	KKLEB tox	TWEAK Fn14 block	TROY NFkB inh	HIF-2a block	Peg3 prom inh-1	Peg3 prom inh-2
CCOc1ccc2nc(NC(=O)c3cccc(-c4cc5ccccc5oc4=O)c3)sc2c1	50	-58	0	0	0	89	0
CN(Cc1ccccc1)C(=O)c1ccc(Nc2nc(C(N)Cc3ccccc3)cs2)nc1 (configuration not stated)	0	0	0	0	0	93	90
COCCNC(=O)C1(C)CCCN(C(=O)c2cc(C)on2)C1 (configuration not stated)	0	0	0	0	0	0	-
CN(C)C(=O)CSc1ccccc1C(=O)OCC(=O)NC1CC1	0	0	0	0	0	0	-
O=C(N/N=C\c1c(O)ccc2ccccc12)c1ccc(Cn2cccn2)o1	0	0	0	0	0	54	67
NC(N)=N/N=C/c1ccc(OCc2ccccc2)c(OCc2ccccc2)c1	0	-53	0	0	0	103	99
CCOC(=O)c1c(C)nn(-c2ccc(NC(=O)c3cccs3)cc2)c1C	0	0	0	0	0	0	-
CSc1ccc(CN(C)C(=O)C(Cc2ccccc2)NC(=O)c2ccccc2)cc1 (configuration not stated)	0	0	0	0	0	66	62
COc1cccc(-c2cccc(-c3nc(C(=O)Nc4ccc(-c5ccccc5)cc4)cc4c3[C@H](CCO)N(S(=O)C(C)(C)C)C4)c2)c1 (some centres not stated)	0	0	0	0	0	78	0
COc1ccc(-c2nn(-c3ccccc3)cc2/C=N/n2cnnc2)cc1OC	0	0	0	0	0	0	-
C=C1CC(Cn2cc(Br)c(=O)[nH]c2=O)(c2ccc(-c3ccccc3)cc2)OC1=O (configuration not stated)	87	0	83	0	94	100	98
Cn1c(=O)c(C(=O)CCl)c(N)n(Cc2ccccc2)c1=O	0	0	0	0	0	69	51
CCCCCc1c(-c2ccccc2F)ncn1CCc1ccccc1OC	-	-	0	0	0	-	-
Cc1csc(NC(=O)c2ccc(N3CCCC3=O)cc2)n1	0	0	90	70	0	64	46
COc1ccc(C2CCCCCN2C(=O)C2CCN(S(=O)(=O)c3ccc(C)cc3)CC2)cc1 (configuration not stated)	0	0	0	0	0	0	-
CCN(CC)CCC(c1ccc(N(C)C)cc1)c1c(OC)cc(OC)c2c(-c3ccccc3)cc(=O)oc12 (configuration not stated)	0	0	0	0	0	84	0

Screening data from PubChem BioAssay.
